SMILES strings stand for the structures.

In this experiment the test system is XIP peptide (Xip251-270). Briefly: compounds binding XIP fragment 251-270 – biochemical, small-molecule microarray, fluorescence 635/667 nm, 0.5 µg/mL protein, primary screen (AID 1183). To be noted: fluorescence 635 nm, higher = more signal.
As to `COC(=O)[C@@]1(Cc2ccc(F)cc2)[C@H]2c3cc(C(=O)N(C)C)n(Cc4ccc(O)c(OC)c4)c3C[C@H]2CN1C(=O)c1ccccc1`, the composite z-score is 0.744.

For `CO[C@H]1O[C@H](CO)[C@@H](OC(=O)Nc2cccc(F)c2)[C@H](OC(=O)Nc2ccccc2-c2ccccc2)[C@H]1OC(=O)Nc1ccccc1-c1ccccc1`, the composite z-score came out at 0.857.

On to `C=C(CCCC)/C(=C/C[C@H](OC(C)=O)c1ccc(OCCO)cc1)c1cc(C(=O)OC)ccc1OC`, for which the composite z-score is 0.71.

With `COCCCNC(=O)[C@@]1(Sc2ccc(C)cc2)CC(=O)N(Cc2ccccc2Cl)[C@@H]1c1ccc(CO)cc1I`, the composite z-score was found to be 0.194.

As for `COc1cccc(/C=C(\C#N)C(=O)Nc2c(C)n(C)n(-c3ccccc3)c2=O)c1`, the composite z-score stood at 0.438.

As to `CS(=O)(=O)CCOC(=O)C1=CC(CCCO)=CC(C2CC2)N(Cc2cccc(OC(F)(F)F)c2)C=C1C(=O)OCCS(C)(=O)=O` (stereo not given), the composite z-score was -0.221.

For `COc1ccc(C#Cc2ccc3c(c2)[C@]2(C(=O)N3)[C@H](C(=O)Nc3nc4ccccc4s3)[C@H]3C(=O)O[C@H](c4ccccc4)[C@H](c4ccccc4)N3[C@@H]2c2ccccc2OCCO)cc1`, the composite z-score came to 0.598.

Consider `C=C[C@@H](C)[C@@H](OC(=O)Nc1ccc(SC)cc1)c1ccc(OCCO)cc1`, for which the composite z-score stood at 0.663.

In the case of `CC(=O)N1CC(C(O)C2C=CC3C(=O)NC(=O)C3N2Nc2ccc(Cl)cc2Cl)c2ccccc21` (stereo not given), the composite z-score is 0.0205.

`CC(C)C[C@@H]1NC(=O)[C@H]2C[C@@H](C(=O)NCCCCCN)[C@@H](c3cccc(OCCO)c3)N2C1=O`: the composite z-score was 0.853.

On to `C=C(/C(=C/C[C@@H](OC(C)=O)c1ccc(CO)o1)c1cc(C(=O)OC)ccc1OC)C(C)C`, for which the composite z-score is 0.135.

As for `O=C1OCC=C[C@H]2OC34C=CCN(c5ccc6ccccc6c5)C(=O)[C@H]3N(CCCCCO)C(=O)[C@@H]4[C@@H]12` (stereo not given in full), the composite z-score turned out to be 0.351.

As to `COC(=O)[C@@]1(Cc2ccccc2)[C@H]2c3cc(C(=O)N4CCCC4)n(CCSCCO)c3C[C@H]2CN1C(=O)c1ccccc1`, the composite z-score was 0.752.

Take `NC(=O)[C@@H]1[C@H]2C(=O)O[C@H](c3ccccc3)[C@H](c3ccccc3)N2[C@H](c2ccc(OCCO)cc2)[C@@]12C(=O)Nc1ccc(C#CCCO)cc12`: the composite z-score worked out at 0.808.

For the molecule `[N-]=[N+]=Nc1ccccc1C[C@]1(C(=O)NCc2ccccc2)COC(c2ccc(OCCCO)cc2)=N1`, the composite z-score is 0.651.

With `CN1C(=O)[C@@]2(Cc3ccccc3)N=C(c3ccc(OCCCO)cc3)O[C@H]2c2ccccc21`, the composite z-score is 0.687.

Turning to `CCOC(=O)C[C@H]1[C@H](OC(=O)c2ccccc2-c2ccccc2)[C@@H](NC(=O)c2ccc3ccccc3n2)c2cc(OCCCO)ccc2N1C(=O)c1ccccc1`, the composite z-score worked out at 0.04.

As for `Nc1cc(Br)ccc1C(=O)O`, the composite z-score is -0.244.

Consider `C=C(COC)C(=O)CC[C@@H](OC(=O)c1cccnc1)c1ccccc1OCCO`, for which the composite z-score is -0.576.

In the case of `CCOC(=O)C1=C[C@@H](c2ccccc2)N(S(=O)(=O)c2ccc(C)cc2)[C@H]1c1ccccc1`, the composite z-score came to 0.303.

As for `CC(C)c1ccc(NN2C(C(O)Cc3ccccc3)C=CC3C(=O)N(c4ccccc4)C(=O)C32)cc1` (stereo not given), the composite z-score came to 0.655.

Take `C=CCC(OC(C)=O)[C@@H]1[C@@H](N(Cc2ccc(-c3cccc(C(F)(F)F)c3)o2)C(=O)Cc2ccc(OC)cc2)c2cc(OCCCO)ccc2N1C(=O)Cc1ccc2ccccc2c1` (stereo not given in full): the composite z-score was 0.625.

Turning to `COCCOC(=O)N1C(=O)[C@@]2(c3cc(C#CCNC(N)=O)ccc31)[C@H](c1ccc(O)cc1)N1[C@H](c3ccccc3)[C@H](c3ccccc3)OC(=O)[C@H]1[C@@H]2C(N)=O`, the composite z-score was determined as 0.124.

Take `C=CC1c2cc(O)c(OC)cc2CCN1Cc1ccc([N+](=O)[O-])o1` (stereo not given): the composite z-score is 0.905.

Regarding `CC(=O)n1cc(C(O)C2C=CC3C(=O)N(c4ccccc4)C(=O)C3N2Nc2ccc(C(C)C)cc2)c2ccccc21` (stereo not given), the composite z-score is 0.755.

`CO[C@H]1O[C@H](CO)[C@@H](OC(=O)c2ccc(Br)cc2)[C@@H]2OC(=O)[C@H](Cc3ccccc3)C/C=C/C[C@@H](Cc3ccccc3)C(=O)O[C@@H]12`: the composite z-score was found to be 0.629.

In the case of `CN(C)CCCC[C@@H]1NC(=O)[C@@H]2C[C@H](C(=O)O)[C@H](c3cccc(OCCO)c3)N2C1=O`, the composite z-score came to 0.0695.

Regarding `CCCCCCCCCCC(O)C1C=CC2C(=O)N(c3ccccc3)C(=O)C2N1Nc1ccccc1F` (stereo not given), the composite z-score is 0.538.

`C=CCOC(=O)[C@H]1[C@@H]2C(=O)O[C@@H](c3ccccc3)[C@@H](c3ccccc3)N2[C@@H](c2ccc(OCCOC(=O)[C@H]3C[C@H]4C(=O)N[C@@H](CCCCNC(C)=O)C(=O)N4[C@H]3c3cccc(OCCO)c3)cc2)[C@]12C(=O)Nc1ccc(I)cc12`: the composite z-score was 0.68.

Take `Cc1ccc(F)cc1S(=O)(=O)N[C@@H]1CCN(Cc2cccc3[nH]ccc23)C1`: the composite z-score was determined as 0.578.

As for `CC(C)C(=C=CC[C@@H](O)c1cccc(OCCO)c1)C[C@@H](O)c1ccccn1`, the composite z-score stood at 0.29.

For the molecule `[N-]=[N+]=NCc1ccccc1[C@H]1OC(c2ccc(OCCCO)cc2)=N[C@@]1(Cc1ccccc1)C(=O)NCCN1CCOCC1`, the composite z-score was found to be 0.816.

Turning to `C=CC[C@H](OC(=O)Nc1ccc(SC)cc1)c1ccc(OCCO)cc1`, the composite z-score is -0.141.

For the molecule `CN(C)C(=O)[C@@]1(Cc2ccccc2)COC(c2ccc(OCCCO)cc2)=N1`, the composite z-score was 0.845.

Take `NC(=O)[C@H]1[C@@H]2C(=O)O[C@@H](c3ccccc3)[C@@H](c3ccccc3)N2[C@@H](c2ccc(O)cc2)[C@]12C(=O)Nc1ccc(C#CC3=CCCCC3)cc12`: the composite z-score is -0.0283.

These data come from PubChem BioAssay.
